Data published in the supplement of paper PMC6555819.

Legend:
Experiment in all cases: PBM binding z-score (relative to random genomic background probes); higher = stronger binding; sequences stand for … in GC…GCGATTGACAGCGTAGAATGAAGG
[1] = system: PPARg:RXRa DBDmut IVT, anti-RXR (DBD mutation: RXRa K156A/R161A, NR concentration 270 nM, RXRa partner concentration 90 nM)
Procedure, shortened: (§1)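 Each nuclear receptor dimer, without ligand, was incubated for 1 h on custom Agilent 4×180K protein-binding microarrays. Binding was detected with antibodies against each partner (one per run), and scanned fluorescence was regression-normalized. The binding z-scores are referenced to random human genomic background probes.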

[2] = system: PPARg:RXRa IVT, anti-PPARg (NR concentration 270 nM, RXRa partner concentration 90 nM)
Procedure, shortened: as §1

[3] = system: PPARg DBDmut:RXRa IVT, anti-PPARg (DBD mutation: PPARg1 K132A/R137A, NR concentration 270 nM, RXRa partner concentration 90 nM)
Procedure, shortened: as §1

[4] = system: PPARg DBDmut IVT, anti-PPARg (DBD mutation: PPARg1 K132A/R137A, NR concentration 270 nM)
Procedure, shortened: as §1

[5] = system: PPARg homodimer (NR concentration 180 nM)
Procedure, shortened: as §1

[6] = system: PXR:RXRa (NR concentration 270 nM, RXRa partner concentration 90 nM)
Procedure, shortened: as §1

[7] = system: PXR homodimer (NR concentration 270 nM)
Procedure, shortened: as §1

[8] = system: RARa:RXR (NR concentration 270 nM, RXRa partner concentration 90 nM)
Procedure, shortened: as §1

[9] = system: RARa homodimer (NR concentration 270 nM)
Procedure, shortened: as §1

[10] = system: RARb:RXRa (NR concentration 270 nM, RXRa partner concentration 90 nM)
Procedure, shortened: as §1

[11] = system: RARb homodimer (NR concentration 270 nM)
Procedure, shortened: as §1

[12] = system: RARg:RXRa (NR concentration 270 nM, RXRa partner concentration 90 nM)
Procedure, shortened: as §1

[13] = system: RARg homodimer (NR concentration 270 nM)
Procedure, shortened: as §1

[14] = system: RXRa DBDmut IVT, anti-RXR (DBD mutation: RXRa K156A/R161A, NR concentration 90 nM)
Procedure, shortened: as §1

[15] = system: RXRa homodimer (NR concentration 180 nM)
Procedure, shortened: as §1

[16] = system: THRa:RXRa (NR concentration 90 nM, RXRa partner concentration 90 nM)
Procedure, shortened: as §1

[17] = system: THRa homodimer (NR concentration 90 nM)
Procedure, shortened: as §1

[18] = system: VDR homodimer (NR concentration 270 nM)
Procedure, shortened: as §1

Sequence | PBM binding z-score [1] | PBM binding z-score [2] | PBM binding z-score [3] | PBM binding z-score [4] | PBM binding z-score [5] | PBM binding z-score [6] | PBM binding z-score [7] | PBM binding z-score [8] | PBM binding z-score [9] | PBM binding z-score [10] | PBM binding z-score [11] | PBM binding z-score [12] | PBM binding z-score [13] | PBM binding z-score [14] | PBM binding z-score [15] | PBM binding z-score [16] | PBM binding z-score [17] | PBM binding z-score [18]
CCTTACGGGTCACGCCAGGTTATAGCATCGGAGT | 3.85 | 4.83 | 0.182 | 0.0773 | 2.19 | 5.46 | 0.316 | 4.98 | 1.14 | 4.35 | 3.89 | 5.65 | 5.54 | 1.75 | 6.22 | 5.03 | 0.956 | 0.985
ACTTGCAGGCCAAGTTTGGGTCACTCAAACAAAG | 2.37 | 1.92 | 0.338 | 0.0722 | 0.632 | 0.858 | -0.0999 | 1.61 | -0.63 | 2.05 | 2.46 | 2.6 | 1.88 | 0.31 | 1.01 | 2.53 | 1.22 | 0.527
TCAGATAGGTAAATGCTAGGTGAAAGTCCGATCT | 2.06 | 0.684 | 0.761 | 0.0198 | 0.547 | 0.13 | -0.341 | 0.568 | -0.137 | 0.156 | 0.292 | 0.258 | 0.0345 | 1.06 | 0.464 | 1.22 | -0.0517 | -0.287
CCTACTGGGCCACGAAAGGTCATGGATTCAGTGA | 5.9 | 6.03 | -0.103 | -0.148 | 3.03 | 5.15 | 0.707 | 5.48 | 1.81 | 4.27 | 4.94 | 5.28 | 4.71 | -0.0305 | 6.03 | 3.97 | 1.17 | 1.35
ACTGGCAGGCCAAGGGTCACTCAAGATTAGTCCG | -0.446 | 2.2 | -0.302 | -0.62 | 1.74 | 2.97 | -0.0528 | 3.8 | -0.0207 | 3.4 | 3.66 | 4.14 | 3.64 | -0.0715 | 3.95 | 2.71 | 0.159 | 1.11
CCTTACGGGTCTCGAGGTTATAGCACGACGAGCG | -0.507 | 0.298 | -0.399 | -0.982 | 0.167 | 0.396 | -0.353 | 0.806 | -0.452 | 0.666 | 0.421 | 0.66 | 0.422 | -0.815 | 1.27 | 1.05 | -0.08 | 0.435
AGATGTAGGTTATCGGGTCATTCAGTTTGCGCAT | 7.36 | 7.13 | 2.95 | 1.82 | 2.53 | 4.02 | 7.55 | 4.01 | 1.35 | 2.73 | 3.17 | 3.19 | 2.6 | 1.75 | 3.47 | 3.46 | 2.87 | 3.92
CGTCCAAGGTCAATGCTAGGTCAGTCAAAGCATT | 3.29 | 3.92 | 0.558 | -0.362 | 4.74 | 4.84 | 1.29 | 5.75 | 1.17 | 5.36 | 5.08 | 7.7 | 6.73 | 3.62 | 5.82 | 4.52 | 2.99 | 3.23
TGTCGGAGGACACGAAAGGTCAGAGCTCGACATC | -0.0424 | 1.74 | 0.729 | -0.228 | 2.53 | 4.04 | 0.82 | 4.12 | 1.52 | 4.31 | 4.55 | 4.97 | 5.76 | -0.334 | 4.22 | 3.78 | 1.3 | 1.38
CCTTATGGGTCACTGACAGGTTATAGCATTTGGA | 5.9 | 6.16 | 0.901 | 0.187 | 2.16 | 2.86 | 0.162 | 3.89 | 0.956 | 3.8 | 3.37 | 5.28 | 3.89 | 1.05 | 4.43 | 2.59 | 0.464 | 0.502
TCTTGTAGATCAAACGTTAAGAAAGCCGAAGCCT | 2.23 | 0.376 | 0.781 | 0.516 | -0.0553 | 0.00909 | -0.155 | 0.0712 | -0.409 | -0.19 | -0.779 | -0.146 | -0.238 | 0.749 | 0.138 | -0.412 | -0.567 | -0.573
CCTGCTGGGCCAAAGGTCATTGATTCCAATGCTC | 1.56 | 4.42 | -0.0348 | 0.037 | 3.9 | 5.43 | 1.15 | 6.18 | 0.602 | 4.63 | 4.53 | 5.82 | 4.91 | 1.48 | 6.37 | 3.2 | 0.638 | 2.24
TCTAGTTGGTCCCGGAGGTCACACACGACGGGTA | 1.7 | 1.82 | 0.461 | 1 | 2.76 | 4.18 | 1.4 | 4.64 | 1.21 | 3.41 | 3.79 | 3.99 | 3.7 | 0.937 | 4.39 | 3.59 | 3.02 | 2.67
ATCTCTAGGTAAAAGTTCCGTGAATCCCGAGGAT | 2.32 | 1.72 | 0.769 | 1.67 | 0.967 | -0.0655 | 0.269 | 0.0824 | 0.505 | 0.237 | -0.157 | 0.0505 | 0.279 | 0.162 | 0.162 | 0.383 | 0.302 | 0.13
